Results filed as inconclusive are left out. A call without a number means that no potency is given here. Activity calls are given as the source filed them. Calls come from the whole dose curve; as a rule, active = well fitted inhibition curve with a large enough effect; inconclusive = small, poorly fitted or top-dose-only effect; inactive = no such curve, though single readings can be large or run the other way.

Assay [1] has as its system Zika virus NS2B-NS3 protease (unlinked complex). The assay is described as follows: Primary screen GU Rhodamine qHTS for Zika virus inhibitors: Unlinked NS2B-NS3 protease assay (AID 1347159). Note: nearly all actives have a fitted effect of over 60% in size. The note with it: Recombinant ZIKV NS2B-NS3 protease, Rhodamine110 substrate fluorescence; series mostly up to 107 µM. In a few lines:
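Percent inhibition came from the 15-min rise in Rhodamine110 fluorescence (1.5 microM substrate, ~15% conversion), normalized to no-inhibitor and no-enzyme wells and Hill-fitted. Unlinked protease, 25 nM, pH 8.0 Tris buffer; compounds up to 114 microM, 15-min preincubation.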
A general note: In qHTS, concentration-response curves come from the screen itself.

Assay [2] deals with Zika virus NS2B-NS3 protease (linked construct). The assay is described as follows: Primary screen NINDS Rhodamine qHTS for Zika virus inhibitors (AID 1347160). Note: nearly all actives have a fitted effect of over 55% in size. Particulars: purified NS2B-NS3 protease, Rhodamine110 substrate fluorescence; series mostly up to 57.1 µM. In a few lines:
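Rhodamine110-peptide cleavage (1.5 µM substrate) by 25 nM linked NS2B-NS3 enzyme at pH 8.0 (Tris, Tween 20), after 15 min RT preincubation with compounds; 15-min fluorescence change normalized to controls and Hill-fitted.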

Take `NC(=O)CCCSc1nc(N)nc(-c2c(Cl)cc3c4c(cccc24)COC3)n1`: the Potency entry in assay [1] and in assay [2] was “inactive” throughout.

With `Nc1nc2c(c(N3CC[C@@H](N)C3)n1)CCCc1ccccc1-2`, the Potency entry in assay [1] and in assay [2] was “inactive” throughout.

As for `CCCCCCCCn1cc(CN(CC)CC)c2cc(-c3cnc(N)nc3)ccc21`, the Potency result in assay [1] and in assay [2] was “inactive” in each case.

Consider `Cc1ccc(C(=O)Nc2ccc(CN3CCN(C)CC3)c(C(F)(F)F)c2)cc1C#Cc1cnc2[nH]ncc2c1`, for which the Potency entry in assay [1] and in assay [2] was “inactive” each time.

`Cc1cc(CS(=O)(=O)c2ccccc2)cc(OCc2ccc(CN3CCCC3CO)cc2)c1` (configuration not stated): the Potency result in assay [1] and in assay [2] was “inactive” in each case.

On to `CN1CCc2cc3c(cc2C(=O)Cc2cc4c(cc2C1)OCO4)OCO3`, for which the Potency result in assay [1] and in assay [2] was “inactive” in each case.

Take `C[C@H](Nc1ncnc2nc[nH]c12)c1cc2cccc(Cl)c2c(=O)n1-c1ccccc1`: the Potency entry in assay [1] and in assay [2] was “inactive” throughout.

As to `CCOc1ccc(CCNC(=O)c2cc3sc(Cl)cc3n2C)cc1OCC`, the Potency entry in assay [1] and in assay [2] was “inactive” throughout.

As to `c1cc(NCCc2c[nH]c3ccccc23)cc(Nc2ccncc2)c1`, the Potency result in assay [1] and in assay [2] was “inactive” throughout.

`C[C@@H]1O[C@@H](O[C@H]2[C@H](O[C@H]3CC[C@@]4(C)C(CC[C@]5(C)C4C=C[C@]46OC[C@@]7(CCC(C)(C)C[C@H]74)[C@@H](O[C@@H]4O[C@@H](C)[C@H](O)[C@@H](O)[C@H]4O)C[C@]65C)[C@]3(C)CO)O[C@H](CO)[C@@H](O)[C@@H]2O[C@@H]2O[C@H](CO)[C@@H](O)[C@H](O)[C@H]2O)[C@H](O)[C@H](O)[C@H]1O` (some centres not stated): the Potency entry in assay [1] and in assay [2] was “inactive” each time.

On to `C/C=C(/C)C(=O)O[C@@H]1C[C@@H](OC(=O)CC(C)C)C2(C)C3C(=O)C=C(C)C2C3C1(C)C` (some centres not stated), for which the Potency result in assay [2] was “inactive”.

Take `O=S(=O)(c1ccc(Cl)cc1)N1CCN(c2ccnc3cc(Cl)ccc23)CC1`: the Potency result in assay [2] is “inactive”.

On to `COc1cc2c(NC3CCN(C(C)C)CC3)nc(N3CCC(F)(F)CC3)nc2cc1OCCCN1CCCC1`, for which the Potency result in assay [2] was “inactive”.

For `C=CC(=O)Nc1cccc(Nc2nc(Nc3ccc(OCCOC)cc3)ncc2F)c1`, the Potency entry in assay [2] was “inactive”.

For the molecule `C=CC1(C)CC(O)C(C(=C)C(=O)OC)C(O)C1C(=C)CO` (configuration not stated), the Potency entry in assay [2] is “inactive”.

As to `COc1ccc(NC(=O)c2ccc(C(=N)N(C)C)cc2)c(C(=O)Nc2ccc(Cl)cn2)c1`, the Potency entry in assay [2] was “inactive”.

`Cc1cc(-c2cnc(N)c3c(-c4ccc5scnc5c4)csc23)n(C)n1`: the Potency result in assay [2] was “inactive”.

As for `O=C1Cc2c([nH]c3ccc(Br)cc23)-c2ncccc2N1`, the Potency entry in assay [2] was “inactive”.

Regarding `C/C=C/C=C/C(=O)O[C@@H]1C=C2COC(=O)[C@]2(O)[C@@]2(C)CCCC(C)(C)[C@H]12`, in assay [2], the Potency result was “inactive”.

As to `Clc1ccc(Nc2nc3ccccc3c3nc(C4CCCCC4)[nH]c23)cc1Cl`, the Potency result in assay [2] was “inactive”.

For `Nc1nc(NC2CC2)cc(-c2cccc(Cl)c2Cl)n1`, in assay [2], the Potency result is “inactive”.

`Cc1ccc(C)c(NS(=O)(=O)c2cc(C(=O)Nc3ccccc3-c3ccccc3)ccc2C)c1`: in assay [2], the Potency entry was “inactive”.

In the case of `CC(=O)O[C@@H]1CC2C(C)(C)C(=O)C=C[C@]2(C)C2CC[C@@]3(C)[C@H](c4ccoc4)OC(=O)[C@H]4O[C@]43[C@@]21C` (some centres not stated), the Potency entry in assay [2] was “inactive”.

For the molecule `CC(C)c1cccc(C(C)C)c1NC(=O)Nc1ccc(Sc2ccc([N+](=O)[O-])cc2)cc1`, the Potency result in assay [2] was “inactive”.

As to `O=C(Nc1cc(C(F)(F)F)ccc1N1CCCCC1)c1ccncc1`, the Potency result in assay [2] is “inactive”.

Consider `COC(=O)/C=C/C=C/C(=O)OC1C=C2COC(=O)C2(O)C2(C)CCCC(C)(C)C12` (configuration not stated), for which the Potency result in assay [2] is “inactive”.

Take `CC[C@H](C(=O)Nc1ccccc1N1CCCC1)c1ccccc1`: the Potency entry in assay [2] was “inactive”.

Regarding `C[C@@H](O[C@H]1OCCN(Cc2nn(P(=O)(O)O)c(=O)[nH]2)[C@H]1c1ccc(F)cc1)c1cc(C(F)(F)F)cc(C(F)(F)F)c1`, in assay [2], the Potency result is “inactive”.

Take `CC(F)(F)CN1CCOc2c(nn(-c3ccccc3Cl)c2-c2ccc(Cl)cc2)C1=O`: in assay [2], the Potency entry was “inactive”.

On to `C1=Cc2ccccc2C(=C2CCN(CCCCc3nn[nH]n3)CC2)c2ccccc21`, for which the Potency entry in assay [2] is “inactive”.

Take `O=C1c2ccc(Nc3ccc(F)cc3F)cc2CCc2ccc(OCC(O)CO)cc21` (configuration not stated): the Potency entry in assay [2] is “inactive”.

As for `O=C(O)CCc1nccc2c1[nH]c1ccccc12`, in assay [2], the Potency entry is “inactive”.

Take `CN1c2c(nc(N)[nH]c2=O)NC[C@@H]1CNc1ccc(C(=O)N[C@@H](CCC(=O)O)C(=O)O)cc1`: in assay [2], the Potency entry was “inactive”.

`C=C(C(=O)OC[C@H]1O[C@@H](OC(=O)/C=C/c2ccccc2)[C@H](O)[C@@H](O)[C@@H]1O)C(O)CO` (some centres not stated): the Potency entry in assay [2] is “inactive”.

With `COc1ccc(-c2c(C)nn3c(NCCN4CCOCC4)cc(C)nc23)cc1OC`, the Potency result in assay [2] was “inactive”.

Take `C=C1CCN([C@H](C)[C@](O)(Cn2cncn2)c2ccc(F)cc2F)CC1`: the Potency entry in assay [2] is “inactive”.

On to `CC(=O)O[C@@]12CO[C@@H]1C[C@H](O)[C@@]1(C)C(=O)[C@H](O)C3=C(C)[C@@H](OC(=O)[C@H](O)[C@@H](NC(=O)OC(C)(C)C)c4ccccc4)C[C@@](O)([C@@H](OC(=O)c4ccccc4)C12)C3(C)C` (some centres not stated), for which the Potency entry in assay [2] is “inactive”.

In the case of `Nc1nc2c(nc(Br)n2[C@@H]2O[C@@H]3COP(=O)(O)O[C@H]3[C@H]2O)c(=O)[nH]1`, in assay [2], the Potency entry was “inactive”.

Regarding `O=C(NCc1cccs1)c1cc2nc(-c3ccco3)cc(C(F)(F)Cl)n2n1`, the Potency result in assay [2] was “inactive”.

With `C=C1C(=O)OC2C1CCC1(C)C(O)CCC(=C)C21` (configuration not stated), the Potency entry in assay [2] is “inactive”.

In the case of `Cn1c(SCC(=O)N2CCC[C@H]2C(=O)Nc2ccccc2-c2ccccc2)nc2ccccc21`, the Potency result in assay [2] was “inactive”.

For `Cc1nc(N2CCN(C(=O)c3ccco3)CC2)c2c3c(sc2n1)CCCC3`, in assay [2], the Potency entry was “inactive”.

For `CC(C)CCNC(=O)c1ccc2c(c1)nc(Nc1n[nH]c3ccc(-c4ccccc4OC(F)(F)F)cc13)n2C1CCC(O)CC1` (configuration not stated), in assay [2], the Potency entry was “inactive”.

Regarding `CC(=O)OC[C@]12[C@H](OC(C)=O)C(=O)[C@@H]3[C@@H](O)[C@@]14O[C@@]3(C)COC(=O)c1cccnc1[C@@H](C)[C@H](C)C(=O)O[C@@H]([C@H](O)[C@@H]2OC(C)=O)[C@]4(C)O`, the Potency result in assay [2] is “inactive”.

For the molecule `COc1cc(N2CCC(O)CC2)ccc1Nc1nc(Nc2ccccc2S(=O)(=O)C(C)C)c2[nH]cnc2n1`, in assay [2], the Potency result was “inactive”.

For `COc1ccc(CN2CCN(CCCSc3cc(C(C)(C)C)c(O)c(C(C)(C)C)c3)CC2)c(OC)c1OC`, the Potency result in assay [2] is “inactive”.

In the case of `CCC(=O)N1CCOc2c(cc(-c3ccc(OC)c(OC)c3)cc2OC[C@H]2CCCN(C)C2)C1`, in assay [2], the Potency result is “inactive”.
